# This is one part of a sample in which the strongest signals are shown more often than they occur.
# B1: Pbx2 (Cryptococcus neoformans) (protein)
# chain: AVSPLPSSTELVFYSQKRRRRRICSTATGSLSTPDPTRMTSDPYKRVGMRFSSVPRLLITFLSLLLLVSAAPPCVRFADYDSINQMFIDGGPGTKVLLCPNRLYRLSGPIIFTAADQEIATYGYPTGSERAVLRVEGRNTATAIQGDCRRCARVSVKNLVVDGNRKKLGRMRDFQLATGLVVLGGNEGQSIQNSWIKNPRGFTAIHIREGDKLQCSGARVEKNEIGPVGEEYDPEKDGDDPEMSPLGRPLADGVSIACRDSFIRDNTFRDNTDAAIVVYCSPGTLIHANHIFAQSLSAMAGILMVDSTPFNGDYTGTVVRSNIIDAVSRTIRVGIGIGPTVWSDDTETILTGGSVIGNGLKGRYMGYGIAAAGLKQWTIKDNWDEAKHEGRKSARCFDEPVNPDPIGLLYNRPTMEDCTVQSGFADHDFQYLVCIDGLYDKTNPPKHDPAPLAHDPSPTNAQEDNTVQQDGGDSKSKSIEQPREASDIEAEPSVEKMFSTGSEMMDDVLEHSHQRMHEVIDHLSRRIDILGAASAGKGSGDSKISEVLDPAMSSHLEKLQRKIEHLEFSLRSQIETAIQLRSAIQGWDQEMALVTDWEYDILLDVRHKLELSSYPHDQPLDPRLMRGQSYLNNEAVLVDDHSHPSLEGENLRAMSDRARLNANEEA
# How the values were obtained:
# Experiment in all cases: glycan array binding signal (z-score within array); higher = stronger binding
# Conditions in all cases: glycan notation: IUPAC condensed, linker removed
# [1] = target: Fuc(a1-2)Gal(b1-4)[Fuc(a1-3)]GlcNAc(b1-3)GalNAc
# Method in brief: (§1)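 Negative Z-scores can be read as non-binding. The Z-score is calculated within each array and then averaged across arrays of one protein sequence at different concentrations or buffers and across linkers. Arrays, 3228 in all, were curated from the Consortium for Functional Glycomics database and kept only where the protein sequence was available.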
# [2] = target: Fuc(a1-2)Gal6S(b1-3)GlcNAc6S
# Method in brief: as §1
# Fuc(a1-2)Gal6S(b1-4)Glc = target: Fuc(a1-2)Gal6S(b1-4)Glc
# Method in brief: as §1
# [3] = target: Fuc(a1-2)[Gal(a1-3)]Gal(b1-3)GlcNAc(b1-2)Man(a1-3)[Fuc(a1-2)[Gal(a1-3)]Gal(b1-3)GlcNAc(b1-2)Man(a1-6)]Man(b1-4)GlcNAc(b1-4)GlcNAc
# Method in brief: as §1
# [4] = target: Fuc(a1-2)[Gal(a1-3)]Gal(b1-3)GlcNAc(b1-3)GalNAc
# Method in brief: as §1
# [5] = target: Fuc(a1-3)[Gal(b1-4)]GlcNAc
# Method in brief: as §1
# [6] = target: Fuc(a1-3)[Gal(b1-4)]GlcNAc(b1-2)Man
# Method in brief: as §1
# [7] = target: Fuc(a1-3)[Gal(b1-4)]GlcNAc(b1-2)Man(a1-3)[Fuc(a1-3)[Gal(b1-4)]GlcNAc(b1-2)Man(a1-6)]Man(b1-4)GlcNAc(b1-4)GlcNAc
# Method in brief: as §1
# [8] = target: Fuc(a1-3)[Gal3S(b1-4)]GlcNAc
# Method in brief: as §1
# [9] = target: Fuc(a1-3)[GalNAc(b1-4)]GlcNAc
# Method in brief: as §1
# [10] = target: Gal(a1-3)Gal(b1-3)[Fuc(a1-4)]GlcNAc(b1-2)Man(a1-3)[Gal(a1-3)Gal(b1-3)[Fuc(a1-4)]GlcNAc(b1-2)Man(a1-6)]Man(b1-4)GlcNAc(b1-4)GlcNAc
# Method in brief: as §1
# Gal(a1-3)Gal(b1-4)GlcNAc = target: Gal(a1-3)Gal(b1-4)GlcNAc
# Method in brief: as §1
# [11] = target: Gal(b1-3)GlcNAc(b1-2)Man(a1-3)[GlcNAc(b1-4)][Gal(b1-3)GlcNAc(b1-2)Man(a1-6)]Man(b1-4)GlcNAc(b1-4)GlcNAc
# Method in brief: as §1
# [12] = target: Gal(b1-3)GlcNAc(b1-3)GalNAc
# Method in brief: as §1
# [13] = target: Gal(b1-4)GlcNAc(b1-3)Gal(b1-3)GlcNAc
# Method in brief: as §1
# [14] = target: Gal(b1-4)GlcNAc(b1-3)Gal(b1-4)GlcNAc(b1-2)Man(a1-3)[Gal(b1-4)GlcNAc(b1-3)Gal(b1-4)GlcNAc(b1-2)Man(a1-6)]Man(b1-4)GlcNAc(b1-4)GlcNAc
# Method in brief: as §1
# [15] = target: Gal(b1-4)GlcNAc(b1-3)Gal(b1-4)GlcNAc(b1-3)Gal(b1-4)GlcNAc
# Method in brief: as §1
# [16] = target: Gal(b1-4)GlcNAc(b1-3)Gal(b1-4)GlcNAc(b1-3)Gal(b1-4)GlcNAc(b1-2)Man(a1-3)[Gal(b1-4)GlcNAc(b1-3)Gal(b1-4)GlcNAc(b1-3)Gal(b1-4)GlcNAc(b1-2)Man(a1-6)]Man(b1-4)GlcNAc(b1-4)GlcNAc
# Method in brief: as §1
# [17] = target: Gal(b1-4)GlcNAc(b1-3)Gal(b1-4)GlcNAc(b1-3)[Gal(b1-4)GlcNAc(b1-3)Gal(b1-4)GlcNAc(b1-6)]GalNAc
# Method in brief: as §1
# Gal3S6S(b1-4)GlcNAc6S = target: Gal3S6S(b1-4)GlcNAc6S
# Method in brief: as §1
# Gal4S(b1-4)GlcNAc = target: Gal4S(b1-4)GlcNAc
# Method in brief: as §1
# Gal4S6S(b1-4)GlcNAc = target: Gal4S6S(b1-4)GlcNAc
# Method in brief: as §1
# Gal6S(b1-3)GlcNAc6S = target: Gal6S(b1-3)GlcNAc6S
# Method in brief: as §1
# Gal6S(b1-4)GlcNAc6S = target: Gal6S(b1-4)GlcNAc6S
# Method in brief: as §1
# [18] = target: GalNAc(a1-3)GalNAc(a1-3)Gal(a1-4)Gal(b1-4)GlcNAc
# Method in brief: as §1
# GalNAc3S(b1-4)GlcNAc = target: GalNAc3S(b1-4)GlcNAc
# Method in brief: as §1
# GalNAc4S6S(b1-4)GlcNAc = target: GalNAc4S6S(b1-4)GlcNAc
# Method in brief: as §1
# [19] = target: GlcNAc(b1-2)[GlcNAc(b1-6)]Man(a1-6)[GlcNAc(b1-2)Man(a1-3)]Man(b1-4)GlcNAc(b1-4)[Fuc(a1-6)]GlcNAc
# Method in brief: as §1
# [20] = target: GlcNAc(b1-3)Gal(b1-3)GalNAc
# Method in brief: as §1
# [21] = target: GlcNAc(b1-3)Gal(b1-4)GlcNAc(b1-2)Man(a1-3)[GlcNAc(b1-3)Gal(b1-4)GlcNAc(b1-2)Man(a1-6)]Man(b1-4)GlcNAc(b1-4)GlcNAc
# Method in brief: as §1
# [22] = target: GlcNAc(b1-3)Gal(b1-4)GlcNAc(b1-3)Gal(b1-4)GlcNAc(b1-2)Man(a1-3)[GlcNAc(b1-3)Gal(b1-4)GlcNAc(b1-3)Gal(b1-4)GlcNAc(b1-2)Man(a1-6)]Man(b1-4)GlcNAc(b1-4)GlcNAc
# Method in brief: as §1
# [23] = target: GlcNAc(b1-3)Gal(b1-4)GlcNAc(b1-3)Gal(b1-4)GlcNAc(b1-2)[GlcNAc(b1-3)Gal(b1-4)GlcNAc(b1-3)Gal(b1-4)GlcNAc(b1-6)]Man(a1-6)[GlcNAc(b1-3)Gal(b1-4)GlcNAc(b1-3)Gal(b1-4)GlcNAc(b1-2)Man(a1-3)]Man(b1-4)GlcNAc(b1-4)[Fuc(a1-6)]GlcNAc
# Method in brief: as §1
# [24] = target: GlcNAc(b1-4)GlcNAc(b1-4)GlcNAc
# Method in brief: as §1
# [25] = target: GlcNAc6S(b1-3)Gal(b1-4)GlcNAc
# Method in brief: as §1
# [26] = target: Man(a1-2)Man(a1-3)[Man(a1-6)]Man(a1-6)[Man(a1-2)Man(a1-3)]Man(b1-4)GlcNAc(b1-4)GlcNAc
# Method in brief: as §1
# [27] = target: Man(a1-2)Man(a1-6)[Man(a1-3)]Man(a1-6)[Man(a1-2)Man(a1-2)Man(a1-3)]Man(b1-4)GlcNAc(b1-4)GlcNAc
# Method in brief: as §1
# [28] = target: Neu5Ac(a2-3)Gal(b1-3)[GlcNAc(b1-6)]GalNAc
# Method in brief: as §1
# [29] = target: Neu5Ac(a2-3)Gal(b1-4)GlcNAc(b1-2)Man
# Method in brief: as §1
# [30] = target: Neu5Ac(a2-3)Gal(b1-4)GlcNAc(b1-2)[Neu5Ac(a2-3)Gal(b1-4)GlcNAc(b1-6)]Man(a1-6)[Neu5Ac(a2-3)Gal(b1-4)GlcNAc(b1-2)Man(a1-3)]Man(b1-4)GlcNAc(b1-4)GlcNAc
# Method in brief: as §1
# [31] = target: Neu5Ac(a2-3)Gal(b1-4)GlcNAc(b1-3)Gal(b1-4)GlcNAc(b1-3)Gal(b1-4)GlcNAc
# Method in brief: as §1
# [32] = target: Neu5Ac(a2-3)[GalNAc(b1-4)]Gal(b1-4)GlcNAc(b1-3)GalNAc
# Method in brief: as §1
# [33] = target: Neu5Ac(a2-6)Gal(b1-4)GlcNAc(b1-2)Man
# Method in brief: as §1
# [34] = target: Neu5Ac(a2-6)Gal(b1-4)GlcNAc(b1-3)Gal(b1-3)GlcNAc
# Method in brief: as §1
# [35] = target: Neu5Ac(a2-8)Neu5Ac(a2-3)[Gal(b1-3)GalNAc(b1-4)]Gal(b1-4)Glc
# Method in brief: as §1
# [36] = target: Neu5Ac(a2-8)Neu5Ac(a2-3)[GalNAc(b1-4)]Gal(b1-4)Glc
# Method in brief: as §1
# [37] = target: Neu5Ac(a2-8)Neu5Ac(a2-8)Neu5Ac(a2-3)[GalNAc(b1-4)]Gal(b1-4)Glc
# Method in brief: as §1
# [38] = target: Neu5Gc(a2-3)Gal(b1-3)[Fuc(a1-4)]GlcNAc
# Method in brief: as §1
# Neu5Gc(a2-3)Gal(b1-4)Glc = target: Neu5Gc(a2-3)Gal(b1-4)Glc
# Method in brief: as §1
# [39] = target: Neu5Gc(a2-6)Gal(b1-4)GlcNAc
# Method in brief: as §1
binder,measurement,setting,value
B1,glycan array binding signal (z-score),[1],5.82
same,glycan array binding signal (z-score),[2],3.8
same,glycan array binding signal (z-score),Fuc(a1-2)Gal6S(b1-4)Glc,-0.497
same,glycan array binding signal (z-score),[3],-0.446
same,glycan array binding signal (z-score),[4],-0.12
same,glycan array binding signal (z-score),[5],-0.094
same,glycan array binding signal (z-score),[6],-0.041
same,glycan array binding signal (z-score),[7],0.271
same,glycan array binding signal (z-score),[8],0.057
same,glycan array binding signal (z-score),[9],-0.291
same,glycan array binding signal (z-score),[10],-0.392
same,glycan array binding signal (z-score),Gal(a1-3)Gal(b1-4)GlcNAc,-0.346
same,glycan array binding signal (z-score),[11],0.625
same,glycan array binding signal (z-score),[12],0.091
same,glycan array binding signal (z-score),[13],-0.114
same,glycan array binding signal (z-score),[14],4.98
same,glycan array binding signal (z-score),[15],0.154
same,glycan array binding signal (z-score),[16],4.44
same,glycan array binding signal (z-score),[17],2.83
same,glycan array binding signal (z-score),Gal3S6S(b1-4)GlcNAc6S,6.21
same,glycan array binding signal (z-score),Gal4S(b1-4)GlcNAc,-0.339
same,glycan array binding signal (z-score),Gal4S6S(b1-4)GlcNAc,2.65
same,glycan array binding signal (z-score),Gal6S(b1-3)GlcNAc6S,3.95
same,glycan array binding signal (z-score),Gal6S(b1-4)GlcNAc6S,2.56
same,glycan array binding signal (z-score),[18],0.168
same,glycan array binding signal (z-score),GalNAc3S(b1-4)GlcNAc,-0.522
same,glycan array binding signal (z-score),GalNAc4S6S(b1-4)GlcNAc,6.54
same,glycan array binding signal (z-score),[19],-0.377
same,glycan array binding signal (z-score),[20],-0.436
same,glycan array binding signal (z-score),[21],-0.424
same,glycan array binding signal (z-score),[22],3.17
same,glycan array binding signal (z-score),[23],1.33
same,glycan array binding signal (z-score),[24],-0.147
same,glycan array binding signal (z-score),[25],-0.104
same,glycan array binding signal (z-score),[26],-0.065
same,glycan array binding signal (z-score),[27],0.275
same,glycan array binding signal (z-score),[28],-0.075
same,glycan array binding signal (z-score),[29],4.34
same,glycan array binding signal (z-score),[30],0.027
same,glycan array binding signal (z-score),[31],-0.461
same,glycan array binding signal (z-score),[32],-0.206
same,glycan array binding signal (z-score),[33],0.729
same,glycan array binding signal (z-score),[34],-0.368
same,glycan array binding signal (z-score),[35],0.256
same,glycan array binding signal (z-score),[36],-0.131
same,glycan array binding signal (z-score),[37],0.212
same,glycan array binding signal (z-score),[38],-0.266
same,glycan array binding signal (z-score),Neu5Gc(a2-3)Gal(b1-4)Glc,-0.241
same,glycan array binding signal (z-score),[39],-0.317
